Measured values reported in ChEMBL document CHEMBL3988442, “University of Dundee, Small-Polar-MMV Screening Library” (2021).
The campaign covered roughly 48,000 compounds. About 13,000 (27%) showed an effect of 50% or more. Some of the results follow.

Test system: Wolbachia pipientis
Assay: Anti-Wolbachia Cell-Based Screen
Type: functional
Design: scale not given: in the data most compounds retested in dose-response had high values
Conditions: 5 µM

| SMILES | Percent Effect |
| --- | --- |
| Cc1cc(CN2CCc3nn(C)c(=O)cc3C2)no1 | -29.82% |
| CCOc1ccccc1CSc1nnc(CC2CCS(=O)(=O)C2)n1C (centres undefined) | 3.399% |
| O=C(O)C(F)(F)F.O=S(=O)(C1CC1)N1CC[C@]2(C[C@@H](Oc3ccccn3)CO2)C1 | -7.855% |
| CCN(Cc1cc(-c2ccccn2)no1)C1CCS(=O)(=O)C1 (centres undefined) | -17.52% |
| CN(Cc1ccco1)[C@@H]1CN(CC2CCOCC2)[C@@H]2CCCO[C@H]12.O=C(O)C(F)(F)F.O=C(O)C(F)(F)F | 6.763% |
| Cc1ccc(C(=O)N2CCc3ncnc(C)c3CC2)cn1 | -9.03% |
| Cc1nnc(SCc2ccccn2)s1 | 113.6% |
| COC(=O)c1ccc(N2CCC(c3ccccc3)CC2)nn1 | -9.28% |
| CCN1CCNC(=O)C12CCN(S(=O)(=O)c1ccc(F)cc1)CC2 | -6% |
| COCc1cnc2n1CCN(C(=O)c1oc3ccccc3c1C)C2C (centres undefined) | -7.418% |
| CN(C)C(=O)c1n[nH]c2c1CN(CC1CCCCC1)C2.O=C(O)C(F)(F)F.O=C(O)C(F)(F)F | 93.81% |
| Cc1nc(C)c(CN2CCOC[C@H](Oc3ccc(S(C)(=O)=O)cc3)C2)s1 | -11.23% |
| CCN1CC2(CCCCN2C(=O)c2ccsc2)CC1=O (centres undefined) | 92.4% |
| CCN(C)c1ncnc2c1CCN(C(=O)N(C)C)CC2.O=C(O)C(F)(F)F | -3.614% |
| O=C(NC1CCN(C2CC2)CC1)NC1CCOc2ccc(Br)cc21 (centres undefined) | 24.64% |
| Cc1cc(NC(=O)N(CCC#N)CCCN(C)C)ccc1F | -0.7911% |
| O=C(O)C(F)(F)F.O=C1CC[C@]2(CC[C@@H](NCc3ccoc3)CC2)N1 | -19.54% |
| O=C(O)C(F)(F)F.c1ccc2c(c1)N(CC1CCOC1)CC21CCN(c2cnccn2)CC1 (centres undefined) | 103.7% |
| CCc1ocnc1C(=O)N1CCC(n2cc(-c3ccsc3)nn2)CC1 | -3.384% |
| CC(NC(=O)Nc1ccccc1CN1CCOCC1)c1nccs1 (centres undefined) | 15.83% |
| CCN(CC)C(=O)[C@@H]1C[C@@H](N)CN1c1nc(N2CCCC2)nc(C)c1C | -2.729% |
| O=C(Nc1ccccn1)NC1CCN(c2ccccc2OC(F)F)C1 (centres undefined) | -25.38% |
| CC(C)NC(=O)NCCCOC1CCOCC1 | -1.893% |
| Cc1cccnc1NC(=O)NC(C)Cn1cccn1 (centres undefined) | 2.456% |

| SMILES | Percent Effect |
| --- | --- |
| CCN(C(c1cccnc1)c1ccc2c(c1)CCC2)S(C)(=O)=O (centres undefined) | -0.855% |
| CS(=O)(=O)c1ccc(CNC[C@H]2COCc3nc4ccccc4n32)cc1 | -0.06058% |
| CCC1CN(C(=O)c2cncc(C)c2)CCC(=O)N1Cc1ccccc1 (centres undefined) | -10.11% |
| CC(=O)NCc1nc(CC(C)C)nn1-c1cccc(C)c1 | -6.896% |
| CN(C)c1ccc(C(=O)N2Cc3cnc(C(C)(C)C)nc3C2)cc1 | 19.06% |
| O=C(C(c1ccccc1)N1CCc2cncnc2C1)N1CCCCC1 (centres undefined) | -0.8294% |
| CC(C)c1cc(C2CCN(Cc3cc(F)cc(F)c3)CC2)[nH]n1 | 18.27% |
| O=C(NCCc1cccnc1)c1ccc2nccn2c1 | -5.38% |
| COc1ccc(C(=O)N2CCN(C(=O)c3csc(C(C)C)n3)CC2)cc1 | -4.051% |
| O=C(O)C(F)(F)F.O=C(c1ccncc1F)N1CCc2ncnc(C3CC3)c2CC1 | 13.05% |
| Cc1nc(-c2nc(C(=O)N(C)C)c3ccccn23)cn1C(C)C | 84.92% |
| CS(=O)(=O)c1ccc(O[C@H]2COCCN(C(=O)c3ccno3)C2)cc1 | -17.98% |
| CCCc1cc(=O)n(CC(=O)NCCOC)c(-n2nc(C)cc2C)n1 | 110% |
| COc1cccc(CN2CCN(C(=O)Nc3nc(C)ns3)CC2=O)c1 | -7.215% |
| CC(C)(C)c1cc(=O)n2c(n1)SCC(C(=O)NCc1cccs1)C2 (centres undefined) | 98.61% |
| Cc1ncsc1CCC(=O)NC1CCN(c2ccc(Cl)nn2)CC1 | -3.367% |
| Cc1ncsc1-c1nnc(C2CCN(Cc3ccccc3Cl)CC2)o1 | 122.3% |
| CC(=O)N1CCC(C(=O)NCCc2c[nH]c3cc(C)ccc23)CC1 | 104% |
| CC(=O)NC[C@H]1COCc2nc3cc(S(C)(=O)=O)ccc3n21 | -22.59% |
| O=C(CCn1cccn1)NS(=O)(=O)N1CCCc2ccccc21 | -12.53% |
| Cc1nn(C)c(N(C)C)c1CNC(C)c1cccnc1 (centres undefined) | 9.889% |
| CCOc1ccc(OC2CCCN(c3cnn(C)c3)C2=O)cc1 (centres undefined) | 7.424% |
| Cc1ccc(-c2cn[nH]c2C2CCCN(c3cc(N)ncn3)C2)cc1 (centres undefined) | -31.64% |
| CNC(=O)Cc1noc(-c2cc3c(s2)CCCC3)n1 | 9.229% |

| SMILES | Percent Effect |
| --- | --- |
| O=C(c1ccccn1)N1CCCC(c2cc(C(F)F)n3ncnc3n2)C1 (centres undefined) | 111.1% |
| Cc1ccc(C(=O)N2CCN(Cc3nc(C(C)C)no3)CC2)c(=O)[nH]1 | -11.93% |
| CCN(CC(F)(F)F)C(=O)C1CCCN(Cc2nc(C)c(C)o2)C1 (centres undefined) | -1.409% |
| COCCN1CCC(CN(Cc2ccncc2)C2CCCCC2)CC1 | -7.976% |
| Cn1c(CN2CCOCC2)cc(=O)c(O)c1CN1CCCC1 | 100.1% |
| COc1ccccc1-n1cc(CN2CCN(C)[C@@H]3CS(=O)(=O)C[C@@H]32)cn1 | -2.085% |
| COCc1noc(Cn2c(C)cc(C(F)(F)F)cc2=O)n1 | 123.4% |
| CCn1nc2c(cc1=O)CN(CCOc1cccc(C#N)c1)CC2 | -9.961% |
| CCC(=O)N1CCC(c2nnc(Cn3cncn3)n2C2CC2)CC1 | -3.377% |
| Cc1ncc(CC(=O)N2CCCC(COc3ccccc3F)C2)c(=O)[nH]1 (centres undefined) | 16.93% |
| Cc1cc(CN(C)C2CCCN(c3cccnn3)C2)no1 (centres undefined) | 110.4% |
| FC(F)(F)c1ccc(CN2CCN(Cc3cscn3)CC2)cc1 | -5.816% |
| CC(Cn1cncn1)NC(=O)NCC(C)(C)Cc1ccccc1 (centres undefined) | -14.88% |
| CCC1=N[C@@]2(CC[C@@H]3CN(Cc4ccccc4F)C[C@@H]32)C(=O)N1CC.O=C(O)C(F)(F)F | -10.67% |
| O=C(C1CC=CC1)N1CCCn2nnc(CNc3ncccn3)c2C1 | 108.6% |
| CCN(C)S(=O)(=O)N(CC)Cc1ccc2c(c1)OCO2 | 0.6799% |
| CCS(=O)(=O)N1CC[C@H]2O[C@H](c3nnc(C)o3)CC[C@H]21 | -2.674% |
| CN(Cc1ccncc1)C(=O)Nc1cnn(CC2CCCO2)c1 (centres undefined) | -18.51% |
| Cc1ccc(S(=O)(=O)N2Cc3c(CN(C)C)nn(C)c3C2)cc1 | -16.71% |
| Cc1cccc(CN2CCC(c3csc4nccn34)CC2)n1.O=CO | 151.3% |
| CC(C)(CO)CNC(=O)c1ccnn1-c1ccc2ccccn12 | -11.35% |
| CN(C)C(=O)CO[C@@H]1CC[C@H]2[C@H]1OCCN2C(=O)C1CCOCC1 | 4.998% |
| COCC(=O)Nc1ccc(-c2noc([C@@H]3CCCN3C)n2)cn1 | -1.727% |
| CC(SCCC(=O)NC(N)=O)c1c(F)cccc1F (centres undefined) | -3.785% |

| SMILES | Percent Effect |
| --- | --- |
| Cc1nc(CN2CCO[C@H]3CN(C(=O)c4cscn4)C[C@H]32)cs1 | -19.39% |
| Cc1nc(C)n(CC2CCCCN2Cc2nnc(C3CC3)o2)n1 (centres undefined) | 1.656% |
| CCNc1nc2c(s1)C(=O)CN(C(=O)NCc1ccccc1)C2 | 105.7% |
| CCOC(=O)c1ccc(CNC(=O)c2ccc(Cl)cn2)o1 | -5.208% |
| CCCS(=O)(=O)CCN1CCN(C(C#N)c2ccccc2)CC1 (centres undefined) | 125.8% |
| COc1ccc(OCCN(C)C(=O)c2ccc(OC)cc2O)cc1 | 93.52% |
| Cc1noc(CN2CCN(CC(C)O)CC2)n1 (centres undefined) | 16.1% |
| CC(=O)NCCNC(=O)c1cnc(-c2ccccc2)nc1 | -5.417% |
| Cc1ccc(-c2cccc(CC3(C(=O)O)CCOCC3)c2)c(C)c1 | 93.34% |
| Cc1ccc(-c2cn[nH]c2C2CCCN(c3nccc(N)n3)C2)cc1 (centres undefined) | 6.644% |
| O=C(C1CCCO1)N1CCC(n2cc(-c3ccsc3)nn2)CC1 (centres undefined) | 2.629% |
| Nc1ncc(-c2ccc(F)cc2)c(C2CCCNC2)n1 (centres undefined) | 107.7% |
| CCN(c1ccc(C(=O)N2CCC(C(N)=O)CC2)cc1)S(=O)(=O)CC | 125.1% |
| O=C(O)C(F)(F)F.O=C1CC(c2ccccc2)C2(CCN(C(=O)c3ccncc3F)CC2)N1 (centres undefined) | 7.558% |
| CC(Nc1cccc(CN2CCOC2=O)c1)C(=O)N1CCNC1=O (centres undefined) | -9.338% |
| O=C(C1CCCCN1Cc1nccn1CC(F)(F)F)N1CCCC1 (centres undefined) | -10.67% |
| CNCc1cn(CC2CCN(CC(C)(C)CN3CCCC3)CC2)nn1 | -11.44% |
| CN(CC1(C)COC1)C(=O)c1cc(-c2ccn(C)n2)nc2ccccc12 | 106.6% |
| Cc1cccc(C(=O)N(CCCO)S(=O)(=O)c2cccs2)c1 | -17.59% |
| CCCC(O)CN1CCC(=O)N(CC2CC2)Cc2cc3c(cc21)OCO3 (centres undefined) | 71.64% |
| CCCN(CC(F)F)C(=O)CCc1c(C)nc2cc(O)nn2c1C | 131.4% |
| Cc1nc2c(c(C)c1CC(=O)NCc1cccc(C#N)c1)c(=O)[nH]n2C | 1.091% |
